Source: PubChem BioAssay (National Center for Advancing Translational Sciences (NCATS))
Most compounds without a hit are left out; they make up all but 11% or so of the library.
G9a block – blocks human histone lysine methyltransferase G9a | G9a H3K9 monomethylation, AlphaScreen, 2 h | Potency, µM (highest dose often 102 µM), without a hit: top-dose activity, negative = inhibition, actives largely listed as inhibitors | 350,000 compounds, 8.8% hits | AID 504332; note: potency is the fitted concentration of half-maximal effect; % is set by controls: 0 for no effect and ±100 for the full control effect; nearly all actives have a fitted effect of over 75% in size
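G9a (20 nM) was preincubated 15 min with compound, then reacted 2 h at room temperature with 500 nM biotin-H3K9 peptide and 20 µM SAM. Monomethyl-H3K9 detected by AlphaScreen using anti-H3K9me1 antibody.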
BAZ2B block – blocks human BAZ2B; Q9UIF8; AlphaScreen BAZ2B-H3K14Ac peptide displacement; Potency, µM (top dose mostly 114 µM), without a hit: at the highest dose activity change, negative = inhibition, actives largely listed as inhibitors; 360,000 compounds, 4.4% hits; AID 504333; note: potency is the fitted concentration of half-maximal effect; % is set by controls: 0 for no effect and ±100 for the full control effect; nearly all actives have a fitted effect of over 60% in size
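BAZ2B (50 nM) with biotin-H3(5-23)K14Ac peptide (50 nM) in PBS pH 7.4, 0.01% Tween-20, preformed 30 min, then compound 30 min at room temperature; top concentration 110uM. AlphaScreen streptavidin donor/nickel chelate acceptor beads (10 ug/mL final), 20 min dark, signal read.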
L3MBTL1 block – inhibitors of human L3MBTL1; Q9Y468; AlphaScreen L3MBTL1–H3K9me1 peptide binding; Potency, µM (titrated, usually from 57.1 µM), inactives show at the top dose activity, negative = inhibition, most hits filed as inhibitors; 230,000 compounds, 0.66% hits; note: potency is the fitted concentration of half-maximal effect; % is set by controls: 0 for no effect and ±100 for the full control effect; nearly all actives have a fitted effect of over 60% in size
Target sequence (Q9Y468 whole entry, looked up): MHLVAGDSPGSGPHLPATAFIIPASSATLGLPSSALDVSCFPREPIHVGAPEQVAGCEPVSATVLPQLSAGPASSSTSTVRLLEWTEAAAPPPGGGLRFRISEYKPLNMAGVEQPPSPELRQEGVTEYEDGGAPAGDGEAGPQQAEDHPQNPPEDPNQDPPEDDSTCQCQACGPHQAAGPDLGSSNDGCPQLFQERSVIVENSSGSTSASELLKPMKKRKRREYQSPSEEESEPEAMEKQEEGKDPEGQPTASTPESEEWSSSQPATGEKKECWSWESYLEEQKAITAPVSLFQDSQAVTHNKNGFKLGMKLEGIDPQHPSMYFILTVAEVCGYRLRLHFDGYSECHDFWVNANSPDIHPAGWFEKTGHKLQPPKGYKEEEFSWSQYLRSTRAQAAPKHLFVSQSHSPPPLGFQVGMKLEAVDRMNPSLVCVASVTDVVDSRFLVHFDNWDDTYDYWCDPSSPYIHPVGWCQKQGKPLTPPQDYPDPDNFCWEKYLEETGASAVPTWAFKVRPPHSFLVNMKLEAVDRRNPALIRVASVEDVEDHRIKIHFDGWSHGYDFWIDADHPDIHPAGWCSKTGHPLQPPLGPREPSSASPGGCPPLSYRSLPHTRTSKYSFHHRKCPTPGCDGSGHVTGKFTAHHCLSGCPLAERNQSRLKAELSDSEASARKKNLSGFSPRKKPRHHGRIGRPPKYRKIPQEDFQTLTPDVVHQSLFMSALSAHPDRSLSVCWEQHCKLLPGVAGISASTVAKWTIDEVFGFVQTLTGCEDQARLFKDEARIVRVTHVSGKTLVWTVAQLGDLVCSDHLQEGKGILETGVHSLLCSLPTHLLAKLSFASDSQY
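L3MBTL1 (50 nM) pre-complexed 30 min with biotinylated H3(1-15)K9me1 peptide (75 nM), then compounds added for 30 min at room temperature; AlphaScreen streptavidin donor/nickel chelate acceptor beads (10 ug/mL final) read after 30 min dark incubation.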
HP1b chromo inh – HP1-beta chromodomain-methylated histone interaction inhibition. P83916. AlphaScreen HP1-beta / biotin-H3K9me3 peptide binding. Potency, µM (series often up to 114 µM), without a hit: at the top dose activity change, negative = inhibition, hits mostly inhibitors. 390,000 compounds, 0.56% hits; note: potency is the fitted concentration of half-maximal effect; nearly all actives have a fitted effect of over 70% in size
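HP1-beta protein (50 nM final) preincubated 30 min at room temperature with biotinylated H3(1-18)K9me3 peptide (50 nM) in PBS pH 7.4, 0.01% Tween-20, then compound added for 30 min. AlphaScreen streptavidin donor/nickel chelate acceptor beads (10 ug/mL final), 30 min dark, luminescence read.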
JMJD2A Tudor – blocks the human JMJD2A Tudor domain | O75164 | AlphaScreen JMJD2A-Tudor / H3K4me3 peptide binding | Potency, µM (titrated, usually from 114 µM), for the others: at the top dose activity change, negative = inhibition, most hits filed as inhibitors | 390,000 compounds, 4.4% hits; note: potency is the fitted concentration of half-maximal effect; % is set by controls: 0 for no effect and ±100 for the full control effect; nearly all actives have a fitted effect of over 50% in size
PI5P4Ka inh – inhibitors of human PI5P4K alpha. 330,000 compounds, 1.2% hits. P48426. PI5P4Kalpha enzyme, ADP-Glo luminescence, 60 min; stronger effect = lower value. AID 652105. max response, %; active = max response of -50% or lower; inconclusive = between -30% and -50%; inactive = -30% or higher; note: value at the top dose of about 77 µM; % is set by controls: 0 for no effect and ±100 for the full control effect
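Enzyme plus substrate dispensed, test compounds pinned in, then ATP (5 microM final) added. After 60 min at RT, ADP-Glo reagent 1 for 45 min and reagent 2 for 30 min preceded luminescence imaging.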
* marks the source's active call; other numbers are inactive results; u = inconclusive; x = no result shown; [ ] = another dose, or the depositor's remark. Unless noted, calls come from the whole dose curve; as a rule, active = well fitted inhibition curve with a large enough effect; inconclusive = small, poorly fitted or top-dose-only effect; inactive = no such curve, though single readings can be large or run the other way.

SMILES	G9a block	BAZ2B block	L3MBTL1 block	HP1b chromo inh	JMJD2A Tudor	PI5P4Ka inh
O=C(COC(=O)c1c2c(nc3ccccc13)/C(=C/c1cccc([N+](=O)[O-])c1)CCC2)NC1CCS(=O)(=O)C1 (stereo not given)	-10%[59 µM]	u	-5%	-10%	u	24
C=CCCCCCCCCCCCC(O)CC(O)CO (stereo not drawn) (tested in a mixture with another compound)	-39%[2.33 µM]	x	x	x	x	x
OC[C@@H]1O[C@](CO)(O[C@H]2O[C@H](CO)[C@@H](O)[C@H](O)[C@H]2O)[C@H](O)[C@H]1O	3%[12.7 µM]	x	x	x	x	x
C/C(=N/NC(=O)c1cc2ccccc2cc1O)C1C(=O)c2ccccc2C1=O	40µM*	u	x	22µM*	16µM*	u
CCCOC(=O)c1cccc(Nc2nc(CCC)cc(=O)[nH]2)c1	-46%[59 µM]	-9%	x	31%	-10%	x
COc1ccc(/C=C2/NC(=O)N(CC(=O)Nc3cccc(C)c3)C2=O)cc1O	19%[59 µM]	-3%	-1%	34%	-2%	-4
CCOC(=O)c1ccc(Nc2ccc(-c3ccc(OC)c(OC)c3)nn2)cc1	u	x	2%	2%	63µM*	x
CCOC(=O)N1CCN(C(=O)C[C@@H]2C[C@@]3(C(=O)OCC)CCCC=C3N(CCC3=CCCCC3)C2=O)CC1	x	x	x	x	x	1
O=C(Cn1c(=O)nc(-c2ccccc2)c2cc(Cl)ccc21)N1CCN(c2ccccc2F)CC1	14%[59 µM]	-2%	x	5%	-1%	x
O=C(Nc1ccc(F)cc1)c1cccn1-c1nnc(N2CCCCC2)s1	-13%[59 µM]	-37%	x	-15%	-19%	x
COC(=O)c1ccc2c(c1)SC1=C(CCCC1=O)N2	u	40µM*	-4%[11.4 µM]	-28%	-36%	0
CC(C)CNC(=O)C(=O)NNC(=O)c1ccco1	11µM*	u	11%	12%	-14%[11.4 µM]	6
COc1ccc2[nH]c(=O)c(CN(Cc3ccco3)Cc3nnnn3Cc3ccccc3)cc2c1	50µM*	2%	-86%	21%	-3%	-14
O=C(Cn1c(=O)nc(-c2ccccc2)c2ccccc21)NCCCc1ccccc1	6%[59 µM]	1%	x	34%	-1%	x
Cn1nnnc1Sc1ncnc2scc(-c3ccc(-c4ccccc4)cc3)c12	x	x	-3%	50%	-15%	x
COc1ccc(NCc2cc3cc4c(cc3n(CC(=O)Nc3cc(C)ccc3C)c2=O)OCCO4)cc1	-25%[59 µM]	-17%	x	33%	-8%	x
O=C(c1ccncc1)N1C2C=CC(C2)C1(C(F)(F)F)C(F)(F)F (stereo not given)	u	22%	-9%	x	x	x
Cc1c(Br)c([N+](=O)[O-])nn1CCCC(=O)Nc1sc2c(c1C#N)CCC2	u	u	-9%	u	50µM*	-27
COc1ccc(CC(=O)NNc2ncnc3c2cnn3C)cc1	25µM*	79µM*	7%	26%	-22%	4
O=c1ccc(S(=O)(=O)N2CCCC2)cn1Cc1ccc(F)cc1	3.5µM*	-2%	3%	25%	0%	1
CN1C(=O)/C(=C/c2cccc([N+](=O)[O-])c2)C(=O)N1c1ccccc1	14µM*	-34%	-13%	3%	u	-24
Cn1c(Oc2ccc(Cl)cc2)nc2c1c(=O)n(Cc1ccc(F)cc1)c(=O)n2C	5%[59 µM]	0%	x	50%	6%	x
Cc1c(Cl)cccc1NC(CC(=O)c1ccccc1)C(=O)OCC(=O)c1cccs1 (stereo not given)	35µM*	7%	-5%	34%	-8%	3
CC1C/C(=C/c2cccs2)C(=O)/C(=C/c2cccs2)C1 (stereo not given)	35µM*	u	-19%	u	u	4
COc1ccc(CN2C(=O)c3cccnc3C2=O)cc1S(=O)(=O)NC1CCCCC1	6%	79µM*	x	32%	21%	1
O=C(O)CNC(=O)c1ccc(NS(=O)(=O)c2ccc3ccccc3c2)cc1	40µM*	u	x	17%	-16%	-23
O=C1/C(=C/c2ccco2)SC(=S)N1CC1CCCO1 (stereo not given)	u	35µM*	16µM*	35µM*	25µM*	u
COc1ccc(-n2nc(C(=O)N(C)c3cc(Cl)ccc3OC)c3c4ccccc4n(C)c3c2=O)cc1	-6%[59 µM]	x	x	-3%	-23%	x
